Source: PubChem BioAssay (NCI)
About 83,000 compounds went through this panel and 20% of them were active in at least one assay; those are over-represented in the sample as a whole.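 Method: cells in 96-well plates; compound added at one concentration; 48 h incubation; percent growth measured; values under 10 scored active.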 Calls of active or inactive are those of the source.

Key:
Experiment in all cases: NCI-60 one-dose screen, 48 h (100 = growth as untreated, 0 = no growth, -100 = all killed)
Conditions in all cases: 10 µM unless noted
[1] = tested on: SR leukemia
[2] = tested on: RPMI-8226 leukemia
[3] = tested on: OVCAR-8 ovarian
[4] = tested on: OVCAR-5 ovarian
[5] = tested on: OVCAR-4 ovarian
[6] = tested on: SK-OV-3 ovarian
[7] = tested on: IGROV1 ovarian
[8] = tested on: OVCAR-3 ovarian
[9] = tested on: HS 578T breast
[10] = tested on: NCI/ADR-RES ovarian
[11] = tested on: T-47D breast
[12] = tested on: BT-549 breast
[13] = tested on: MDA-MB-435 melanoma
[14] = tested on: SW-620 colon
[15] = tested on: MCF7 breast
[16] = tested on: HCT-116 colon
[17] = tested on: HCC-2998 colon
[18] = tested on: KM12 colon

Measured: growth

CC(=O)OC[C@]12CC[C@H]3[C@@H](C[C@H]4O[C@]45CC=CC(=O)[C@]35C)[C@]1(O)CC[C@@]2(O)[C@@](C)(O)C1CC(C)=C(C)C(=O)O1 (stereo partly specified)
inactive: [1] 10.4% | [5] 19.8% | [10] 38.9%
active: [2] -19.6% | [3] 7.69% | [4] -24.1% | [6] -13.1% | [7] -55.1% | [8] -23.7% | [9] -1.18% | [11] -23.2% | [12] -12.2% | [13] -77.4% | [14] -32.1% | [15] -27% | [16] -29.3% | [17] -82.8% | [18] -70.8%

CC(=O)c1cc2c(N)c(C(=O)Nc3cccc4c3OCCO4)sc2nc1C
inactive: [1] 80.8% | [2] 99.7% | [3] 106% | [4] 100% | [5] 110% | [6] 35.8% | [7] 101% | [8] 105% | [9] 96.3% | [10] 96.8% | [11] 56% | [12] 103% | [13] 24.1% | [14] 95.1% | [15] 94.9% | [16] 96.4% | [17] 95% | [18] 98.7%

CCCC(=O)Oc1ccc(/C(=C(\C)c2ccccc2)c2ccc(OCCN(CC)CC)cc2)cc1
inactive: [1] 28.2% | [2] 55.4% | [3] 83.3% | [4] 88.7% | [5] 86.6% | [6] 91.7% | [7] 90.7% | [8] 94.9% | [9] 42.6% | [10] 86.7% | [11] 46.8% | [12] 78.7% | [13] 73.3% | [14] 84.5% | [15] 34.5% | [16] 47.8% | [17] 83.2% | [18] 79.5%

C=C[C@@H]1C[C@H](O)Cc2cc(F)ccc2N1
inactive: [1] 73.6% | [2] 73.2% | [3] 102% | [4] 95.7% | [5] 101% | [6] 104% | [7] 131% | [8] 102% | [9] 90.6% | [10] 105% | [11] 108% | [12] 96.9% | [13] 93.8% | [14] 98.7% | [15] 107% | [16] 103% | [17] 96.2% | [18] 100%

COc1cc2c(cc1OCCCN1CCN(CCCn3c4ccccc4c4ccccc43)CC1)N=C[C@@H]1CCCN1C2=O
active: [1] -34.7% | [2] -57.4% | [3] -6.46% | [4] 3.88% | [5] -39.5% | [6] -80.5% | [7] -64.6% | [8] -91.1% | [9] -54.5% | [10] 1.66% | [11] -31.1% | [12] -84.1% | [13] -80.5% | [14] -83.2% | [15] -72% | [16] -27.8% | [17] -86.3% | [18] -64.7%

N[C@H]1CN(C(=O)c2cc3cc(Br)c(F)c(F)c3[nH]2)C[C@@H]1O
inactive: [1] 108% | [2] 98% | [3] 100% | [4] 94.3% | [5] 110% | [6] 100% | [7] 84.6% | [8] 102% | [9] 98.9% | [10] 100% | [11] 91.3% | [12] 89.5% | [13] 99.2% | [14] 101% | [15] 89.3% | [16] 93.6% | [17] 93.3% | [18] 104%

CCCCNC(=O)Oc1ccc(/C(=C(\C)c2ccccc2)c2ccc(OCCN(CC)CC)cc2)cc1
inactive: [1] 14.5% | [2] 49.8% | [3] 77% | [4] 77.7% | [5] 79.7% | [6] 74.5% | [7] 77.2% | [8] 75.1% | [9] 39.8% | [10] 84.4% | [11] 40.3% | [12] 72.3% | [13] 58.7% | [14] 69.7% | [15] 33.8% | [16] 48.1% | [17] 82.6% | [18] 60.6%

O=C(Nc1ccncc1)C(=O)c1cn(S(=O)(=O)c2ccc(Br)cc2)c2ccccc12
inactive: [1] 26.1% | [2] 35% | [3] 58.6% | [4] 64.4% | [5] 73.3% | [6] 93.9% | [7] 45.1% | [8] 14.7% | [9] 56.2% | [11] 41% | [12] 41.1% | [14] 18.2% | [15] 19.7% | [16] 14.3% | [17] 72% | [18] 26.2%
active: [10] 9.49% | [13] -3.46%

NC(=O)c1c(NC(=S)Nc2ccc(OC(F)(F)F)cc2)sc2c1CCC1(C2)OCCO1
inactive: [1] 92.1% | [2] 93.2% | [3] 99.7% | [4] 91.9% | [5] 95.3% | [6] 89.9% | [7] 96.3% | [8] 109% | [9] 79.5% | [10] 98.9% | [11] 86% | [12] 93.8% | [13] 81.6% | [14] 92.9% | [15] 90.1% | [16] 98.2% | [17] 102% | [18] 94.6%

O=C(CSc1nc2ccccc2[nH]1)c1ccc(N2CCOCC2)cc1
inactive: [1] 129% | [2] 109% | [3] 96% | [4] 102% | [5] 96.5% | [6] 101% | [7] 105% | [8] 106% | [9] 99% | [10] 91.9% | [11] 94.1% | [12] 93% | [13] 100% | [14] 94.5% | [15] 92.2% | [16] 94.3% | [17] 98.3% | [18] 104%

COc1c2occc2c(OC)c2c(=O)c(-c3cc(-c4ccc(F)cc4)c(C#N)c(N)n3)c(C)oc12
active: [16] 9.9%
inactive: [1] 15.5% | [2] 27.3% | [3] 49.1% | [4] 91.9% | [5] 19.4% | [6] 56.5% | [7] 21.3% | [8] 15.2% | [9] 43.7% | [10] 68.2% | [11] 30.7% | [12] 63.7% | [13] 63.1% | [14] 42.3% | [15] 13.4% | [17] 69.3% | [18] 46.2%

O=C1/C(=C/c2ccc(Cl)cc2)CN(C(=O)CCN2CCC(=NO)CC2)C/C1=C\c1ccc(Cl)cc1
active: [1] -5.09% | [2] -34.1% | [3] -89.8% | [4] -63.6% | [5] -78.6% | [6] -38.2% | [7] -67.2% | [8] -97.5% | [9] -20.3% | [10] 1.6% | [11] -37.2% | [12] -88% | [13] -94.7% | [14] -61.1% | [15] -53.3% | [16] -48% | [17] -76.1% | [18] -86.1%

Oc1ccccc1/C=N/NC(=S)NC1CC2C=CC1C2 (stereo unspecified)
active: [10] 0.723%
inactive: [1] 30.1% | [2] 63.5% | [3] 84.3% | [4] 109% | [5] 78.1% | [6] 95.7% | [7] 62.2% | [8] 67.4% | [9] 98.2% | [11] 79.9% | [12] 61% | [13] 11.9% | [14] 45.5% | [15] 80.7% | [16] 42.9% | [17] 66.5% | [18] 53%

CCOc1cc2c(Cl)ncnc2c(OCC)c1OCC
active: [1] 4.52% | [7] -65.2% | [8] 3.36% | [17] -45.3%
inactive: [2] 15.5% | [3] 99.6% | [4] 96.7% | [5] 94.9% | [6] 108% | [9] 94.7% | [10] 92.5% | [11] 76.3% | [12] 75.1% | [13] 78.5% | [14] 59.2% | [15] 52.4% | [16] 49.6% | [18] 71.6%

CCCCCc1cc[n+](CC(=O)c2ccc([N+](=O)[O-])cc2)cc1
inactive: [1] 73.2% | [2] 45.1% | [3] 77% | [4] 109% | [5] 26.3% | [6] 93.9% | [7] 110% | [8] 58.8% | [9] 106% | [10] 110% | [11] 56.7% | [12] 77% | [13] 68.2% | [14] 49% | [15] 43% | [16] 21.2% | [17] 58.1% | [18] 50%

CCCCOc1ccc(/C=C2/SC(N3CCOCC3)=NC2=O)cc1OCC
inactive: [1] 89.5% | [2] 95.6% | [3] 103% | [4] 88.3% | [5] 87.6% | [7] 89% | [8] 115% | [9] 104% | [10] 94.5% | [11] 80.6% | [12] 83% | [13] 99.6% | [14] 96.9% | [15] 99.4% | [16] 93.2% | [17] 109% | [18] 98.7%
active: [6] -16.1%

CCN(CC)CCOc1ccc(/C(=C(/C)c2ccccc2)c2ccc(OC(C)=O)cc2)cc1
inactive: [1] 112% | [2] 100% | [3] 112% | [4] 98.2% | [5] 100% | [6] 106% | [7] 105% | [8] 104% | [9] 95.2% | [10] 101% | [11] 60.2% | [12] 69.1% | [13] 94.8% | [14] 95.5% | [15] 41.7% | [16] 79% | [17] 103% | [18] 102%
